# Results filed as inconclusive are left out. A call without a number means that no potency is given here. The source made the active and inactive calls. The call rests on the fitted dose curve; in most records, active means well fitted activation curve with a large enough effect in the main read-out, with a control signal flat; inconclusive means small, poorly fitted or top-dose-only effect, or effect the other way, or a change in a side signal; inactive means no such curve, though single readings can be large or run the other way.
# Target: Thyrotropin receptor (Homo sapiens) (UniProt P16473)
# Sequence (P16473 whole entry, looked up): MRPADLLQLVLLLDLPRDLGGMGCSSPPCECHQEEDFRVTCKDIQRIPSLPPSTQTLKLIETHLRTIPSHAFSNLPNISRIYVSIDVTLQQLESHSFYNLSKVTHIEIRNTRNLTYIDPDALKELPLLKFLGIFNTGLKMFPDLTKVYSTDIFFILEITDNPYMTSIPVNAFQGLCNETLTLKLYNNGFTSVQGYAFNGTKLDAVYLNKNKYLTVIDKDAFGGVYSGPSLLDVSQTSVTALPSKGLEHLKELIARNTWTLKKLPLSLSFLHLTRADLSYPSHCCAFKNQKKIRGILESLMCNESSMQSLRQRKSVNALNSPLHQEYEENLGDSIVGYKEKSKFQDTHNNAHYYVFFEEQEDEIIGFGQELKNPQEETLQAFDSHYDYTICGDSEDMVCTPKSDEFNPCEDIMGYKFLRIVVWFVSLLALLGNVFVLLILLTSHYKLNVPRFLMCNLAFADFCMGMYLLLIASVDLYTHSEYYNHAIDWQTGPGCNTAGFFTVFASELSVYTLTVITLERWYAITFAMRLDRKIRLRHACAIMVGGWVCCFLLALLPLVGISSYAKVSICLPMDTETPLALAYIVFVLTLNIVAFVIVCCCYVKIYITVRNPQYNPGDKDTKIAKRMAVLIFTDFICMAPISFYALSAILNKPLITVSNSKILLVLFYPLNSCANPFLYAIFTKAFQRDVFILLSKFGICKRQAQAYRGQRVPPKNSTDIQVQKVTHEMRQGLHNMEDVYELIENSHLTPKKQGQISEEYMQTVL
# Experiment: Confirmation Concentration-Response Assay for Agonists of the Thyroid Stimulating Hormone Receptor
# Conditions: HEK293 TSHR-CNG cells, membrane potential dye, cAMP; series mostly up to 25.6 µM
# Description: NIH Chemical Genomics Center [NCGC] NIH Molecular Libraries Screening Centers Network [MLSCN] MLSCN Grant: 1 X01 MH080680-01 PI Name: Dr. Marvin Gershengorn, NIH NCGC Assay Overview: Thyroid Stimulating Hormone Receptor TSH is an alpha/beta heterodimeric glycoprotein hormone secreted from the anterior pituitary gland which belongs to the glycoprotein hormone family. The actions of TSH are mediated by a seven-transmembrane receptor, which upon TSH binding couples preferentially to the G-alpha (s) protein (Gs), resulting in activation of adenylate cyclase and increase in cyclic adenosine 3', 5' monophosphate (cAMP). The TSH receptor (THSR) is mainly expressed in thyroid follicular cells and regulates their growth and function. Recombinant TSH is used to activate TSHR in patients with thyroid cancer receiving thyroid hormone suppression therapy and to screen for residual tumor after surgery, but it is expensive and must be administered intramuscularly. An orally active small molecule TSHR agonist would serve as an invaluable research tool for studying TSHR pharmacology and physiology, and would have multiple advantages in therapeutic settings. However, no selective small molecule agonist of the TSH receptor exists, and no small molecule screen for TSHR agonists has ever been reported. This cell based assay utilized a cyclic nucleotide gated ion channel (CNG) as a biosensor for cAMP induction by potential TSHR agonists. TSHR cell line HEK 293 cells stably expressing the TSHR as well as a modified CNG were purchased from BD biosciences. Stimulation of cAMP production causes the CNG to open and subsequent membrane depolarization to occur. A fluorescent membrane potential dye (BD biosciences) was utilized to detect cAMP stimulation in TSHR cells. The cells were maintained in DMEM medium (Invitrogen) containing 10 % FBS (Hyclone), 100 units/ml Penicillin, 100 ug/ml Streptomycin (Invitrogen), and 250 ug/ml Geneticin (Invitrogen) and 1 ug/ml Puromycin (Invitrogen) at 37C in 5% CO2. HEK 293 cells expressing CNG but without TSHR (parental cells) were used in concert to control for compounds signaling through endogenous receptors and targets of HEK 293 cells.
# NCGC Assay Protocol Summary: High Throughput Screening. Freshly passaged cells (TSHR or parental) were dispensed into 1536-well assay plates at 4 ul/well in DMEM containing phenol red (Invitrogen), 10% FCS (Hyclone), and 100 units/ml Penicillin, 100 ug/ml Streptomycin (Invitrogen) and incubated at 37 C with 5% CO2 for 20 to 36 hrs before the robotic screening. The screen was initiated by addition of 4 ul/well membrane potential dye containing 100 uM RO 20-1724 (Sigma Aldrich), followed by 60 min incubation at room temperature to allow for dye equilibration across the cell membrane. 23 nl/well compound or control was then added to the assay plates, which were incubated for additional 30 min before reading a Envision fluorescence plate reader (Perkin Elmer) in bottom-read mode for fluorescence intensity (emission at 590 nm). Keywords: Thyroid-stimulating hormone TSH, TSHR, TSHR agonist, quantitative high throughput screening, qHTS, HTS, probe identification, CNG, cAMP, cyclic nucleotide gated ion channel PubChem
# Potency means the concentration at half of the fitted maximal effect.
row,SMILES,Potency
1,CC(c1ccco1)N(C(=O)c1ccc(Cl)s1)c1ccccn1 (stereo not given),7.94 µM (active)
2,Cc1cnc(NC(=O)c2ccc3c(c2)C(=O)N(Cc2ccco2)C3=O)s1,inactive
3,O=C(COC(=O)C1c2ccccc2Oc2ccccc21)Nc1ccc2c(c1)OCO2,12.6 µM (active)
4,NC(=O)c1nsc(C(=O)N(CC(=O)NCc2ccc3c(c2)OCO3)C2CCCCC2)c1N,1.26 µM (active)
5,O=C1C2C3CCCC3=C3CCCC3C2C(=O)N1c1ccc(Cl)cc1 (stereo not given),1.58 µM (active)
6,CCOc1ccc(N(CC(=O)NC(C)(C)C)S(=O)(=O)c2c(C)noc2C)cc1,inactive
7,CN(Cc1ccco1)C(=O)Cn1c(=O)oc2cc(S(=O)(=O)NCc3ccccc3)ccc21,12.6 µM (active)
8,O=S1(=O)N=C(Oc2ccccc2)c2ccccc21,inactive
9,Cc1ccc(N(CC(=O)NCc2ccco2)S(=O)(=O)c2ccccc2)cc1,12.6 µM (active)
10,Nc1cc(CN2C(=O)c3ccccc3C2=O)cc(Cl)c1O,inactive
11,O=c1c2ccccc2ncn1-c1ccc2c(c1)OCCO2,inactive
12,CCOC(=O)C1C(=O)Nc2nc(C)nn2C1c1ccccc1 (stereo not given),inactive
13,Cc1ccccc1-n1nc(C)c2cc(C(=O)N3CCN(S(=O)(=O)c4ccc(F)cc4)CC3)sc21,inactive
14,CC(=O)Nc1ccc(S(=O)(=O)N(C)c2ccccc2)cc1,inactive
15,CC(=O)N1CCCc2cc(S(=O)(=O)N(CC(C)C)CC(C)C)ccc21,12.6 µM (active)
16,Oc1ccccc1-c1cc(C(F)(F)C(F)F)nc(-c2ccccc2)n1,7.94 µM (active)
17,COc1cc(OC)cc(-c2nnc(SCC(=O)N(C(C)C)C(C)C)o2)c1,12.6 µM (active)
18,COc1ccc(CNc2nc(SC)n[nH]2)cc1OC,inactive
19,COC(=O)C1=C(C)OC(N)=C(C#N)C1C1CCCCC1 (stereo not given),6.31 µM (active)
20,CCc1ccc(-c2nc(CN3CCC(C(=O)N4CCN(c5ccccc5)CC4)CC3)c(C)o2)cc1,inactive

row,SMILES,Potency
1,c1ccc(-n2cnc3cc(NCc4ccncc4)ccc32)cc1,inactive
2,COc1ccc(-c2cc(C(F)(F)F)nc(SCCC(=O)N3CCOCC3)n2)cc1,15.8 µM (active)
3,CCOC(=O)CSc1nnc(NC(=O)c2cccc(S(=O)(=O)N3CCCCC3)c2)s1,inactive
4,CN1C(=O)C2C=CC1C1C(=O)N(c3ccccc3)C(=O)C21 (stereo not given),inactive
5,CCOc1ccc(N(C(C)C(=O)Nc2ccc(OC)cc2)S(C)(=O)=O)cc1 (stereo not given),inactive
6,Cc1cc(SCNC(=O)c2ccccc2)ncn1,inactive
7,Cc1ccc2nc(SCC(=O)O)nc(C)c2c1,inactive
8,CN1C(=O)N(C)C2(c3ccccc3)Nn3c(s/c(=C/c4ccco4)c3=O)=NC12c1ccccc1 (stereo not given),inactive
9,CCOC(=O)c1cnc(-n2nc(C)cc2C)nc1-n1nc(C)cc1C,inactive
10,C=CCn1c(NCc2ccc3c(c2)OCO3)nc2ccccc21,inactive
11,O=C1C=C(NCc2ccccc2)C2(CCCCC2)O1,inactive
12,O=C1N(c2ccccc2)C2CS(=O)(=O)CC2N1c1ccc(Cl)c(Cl)c1 (stereo not given),inactive
13,Cc1ccc(-n2nc(-c3ccc(N)cc3)cc2N)cc1,inactive
14,O=C1CC(c2ccco2)CC2=C1C(c1ccccc1)n1nc(C(F)(F)F)nc1N2 (stereo not given),1 µM (active)
15,CCC(C)(C)n1nnnc1CN(Cc1ccco1)Cc1cc2cc3c(cc2[nH]c1=O)OCO3,inactive
16,CCS(=O)(=O)N1CCN(C(C)CCc2ccccc2)CC1 (stereo not given),inactive
17,COc1cc2c(N3CCOCC3)cc(O)c(CC(=O)Nc3ccccc3)c2cc1OC,inactive
18,Cc1onc(-c2ccccc2)c1C(=O)N1CCCSC1=Nc1ccccc1,7.94 µM (active)
19,O=C(Nc1ccc(N2CCOCC2)cc1)C1CC1,inactive
20,CCN(c1ccccc1)S(=O)(=O)c1ccc(Oc2ccc(-n3ccnc3)cc2)nc1,inactive

# Reference: PubChem BioAssay AID939 (National Center for Advancing Translational Sciences (NCATS), 2007)
